Pf Dd2 growth: blocks growth of Plasmodium falciparum Dd2 parasites. actives 2.3% (n = 94,000). activity change, % at 10 µM. P. falciparum Dd2 growth, SYBR Green, 72 h; active compounds read low; in the data active = activity change below about -80%
C diff growth: inhibitors of Clostridium difficile growth; Clostridium difficile clinical isolate growth, OD600, 24 h; active compounds read low; AID 1259249; growth activity, negative = inhibition, % at 16 µg/mL (by protocol); actives 0.25% (n = 86,000);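 active = mean growth activity at or below -80% and every replicate also at or below -80%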
Each line names hits and unclear results; the compound was inactive in the other large screens. Hits are enriched below; roughly 2.3% of the tested compounds scored in any of these assays.

C[C@@H]1CN([C@@H](C)CO)C(=O)c2ccccc2-c2ccccc2CO[C@H]1CN(C)C(=O)Nc1cccc(Cl)c1Cl	Pf Dd2 growth -95
CCNC(=O)C[C@H]1CC[C@@H]2[C@H](COc3ccc(NC(=O)c4cccc(C(F)(F)F)c4)cc3C(=O)N2C)O1	none
C[C@@H]1CN([C@@H](C)CO)C(=O)c2cc(NC(=O)C3CCCCC3)ccc2O[C@H]1CN(C)C(=O)Nc1cccc2ccccc12	none
C[C@H]1CN([C@@H](C)CO)C(=O)c2c(c3ccccc3n2C)-c2ccccc2CO[C@@H]1CN(C)S(=O)(=O)c1cccs1	Pf Dd2 growth -85.6
C[C@@H]1CN([C@@H](C)CO)C(=O)c2c(c3ccccc3n2C)-c2ccccc2CO[C@@H]1CN(C)Cc1ccc(O)cc1	none
C[C@@H]1CN([C@@H](C)CO)C(=O)c2cccc(NC(=O)CCCCCC(=O)Nc3ccccc3N)c2O[C@H]1CN(C)CC1CC1	Pf Dd2 growth -85
CC(C)c1ccc(NC(=O)C[C@H]2CC[C@H]3[C@@H](COc4ccc(NC(=O)Nc5ccc(F)c(F)c5)cc4C(=O)N3C)O2)cc1	none
C[C@@H]1CN([C@@H](C)CO)C(=O)c2cc(NS(=O)(=O)c3ccc(F)cc3)ccc2O[C@@H](C)CCCCO[C@@H]1CN(C)C(=O)Nc1cccc2ccccc12	Pf Dd2 growth -86
C[C@@H]1CCCCO[C@H](CN(C)C(=O)Nc2cccc3ccccc23)[C@H](C)CN([C@H](C)CO)C(=O)c2cc(NS(=O)(=O)c3ccc(F)cc3)ccc2O1	Pf Dd2 growth -84
C[C@@H]1CCCCO[C@@H](CN(C)C(=O)Nc2cccc3ccccc23)[C@H](C)CN([C@@H](C)CO)C(=O)c2cc(NC(=O)c3ccccc3)ccc2O1	none
CCCC#Cc1ccc([C@@H]2[C@H](CO)N3CCCCN(S(=O)(=O)Cc4ccccc4)C[C@@H]23)cc1	Pf Dd2 growth -84, C diff growth -90
C[C@H](CO)N1C[C@H](C)[C@H](CN(C)Cc2ccc(Oc3ccccc3)cc2)Oc2ccc(NC(=O)Nc3ccc(F)cc3)cc2CC1=O	none
C[C@H]1CN([C@@H](C)CO)S(=O)(=O)c2ccc(C#Cc3ccc(F)cc3)cc2O[C@@H]1CN(C)S(=O)(=O)c1ccc(F)cc1	none
Cc1noc(C)c1S(=O)(=O)N(C)C[C@@H]1OCCCC[C@H](C)Oc2ccc(NC(=O)Nc3cccc4ccccc34)cc2C(=O)N([C@H](C)CO)C[C@@H]1C	none
C[C@H](CO)N1C[C@H](C)[C@H](CN(C)S(=O)(=O)c2ccccc2)Oc2c(NC(=O)c3ccncc3)cccc2C1=O	none
COc1ccc2c3c(n(C)c2c1)[C@H](CO)N(Cc1ccccc1OC)CC31CCN(C)CC1	none
CN(C)C(=O)c1cccc(-c2ccc3c(c2)[C@@H]2[C@@H](CCN2C(=O)c2ccccc2F)[C@@H](CO)N3)c1	none
O=C(O)[C@@H]1[C@@H](CO)[C@@H]2Cn3c(ccc(-c4ccccc4)c3=O)[C@@H]2N1CCc1ccccc1	none
C[C@H]1CN([C@@H](C)CO)C(=O)c2cccc(NC(=O)Nc3ccc4c(c3)OCO4)c2O[C@@H]1CN(C)Cc1ccc(C(=O)Nc2ccccc2N)cc1	Pf Dd2 growth -85.2
C[C@@H]1CN([C@H](C)CO)C(=O)c2cc(NC(=O)C3CCCCC3)ccc2O[C@@H](C)CCCCO[C@H]1CN(C)C(=O)Nc1ccc(C(F)(F)F)cc1	none
O=C(Cc1ccccn1)N[C@H]1CC[C@@H](CCNC(=O)c2cc(Cl)cc(Cl)c2)O[C@@H]1CO	none (no result: C diff growth)
C[C@@H]1CN([C@@H](C)CO)C(=O)Cc2cc(NS(=O)(=O)c3ccc(Cl)cc3)ccc2O[C@H]1CN(C)S(=O)(=O)c1ccc(Cl)cc1	Pf Dd2 growth -85
COc1ccc(S(=O)(=O)N[C@@H]2CC[C@H](CC(=O)NCCc3ccccc3)O[C@H]2CO)cc1	none
C[C@H](CO)N1C[C@H](C)[C@H](CN(C)C(=O)Nc2ccc3c(c2)OCO3)OCCCC[C@H](C)Oc2ccc(NC(=O)Nc3cccc4ccccc34)cc2C1=O	none
C[C@H]1CN([C@@H](C)CO)C(=O)c2c(c3ccccc3n2C)-c2ccccc2CO[C@H]1CN(C)Cc1ccc(Oc2ccccc2)cc1	Pf Dd2 growth -83.5
Cc1ccc(S(=O)(=O)N(C)C[C@@H]2OCCCC[C@H](C)Oc3ccc(NC(=O)c4ccccc4)cc3C(=O)N([C@H](C)CO)C[C@H]2C)cc1	Pf Dd2 growth -81.0 (no result: C diff growth)
COc1cccc(S(=O)(=O)N(C)C[C@H]2OCc3ccccc3-c3c(n(C)c4ccccc34)C(=O)N([C@H](C)CO)C[C@H]2C)c1	none
COc1ccccc1C#Cc1cnc2c(c1)C(=O)N([C@H](C)CO)C[C@H](C)[C@@H](CN(C)C(=O)CC1CC1)O2	none
O=C(C[C@@H]1CC[C@H]2[C@@H](COC[C@@H](O)CN2Cc2nccs2)O1)NCc1ccccc1	none

Bioassay records (PubChem)
